# Results reported in PubChem BioAssay (NCI).
# Compounds without any hit were thinned out: in the full panel of roughly 83,000, 20% have a hit.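 Interpretation: 100, growth as untreated; towards 0, rising growth inhibition; 0, no net growth; 0 to -100, cell death. Compounds scoring below 10 were considered active.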 Unmarked numbers belong to inactive results. Calls of active or inactive are those of the source.
# System: NCI-H322M lung
# Assay: NCI-60 one-dose screen, 48 h (100 = growth as untreated, 0 = no growth, -100 = all killed)
# Conditions: 10 µM unless noted
row,Compound,growth
1,N#Cc1c(N)[nH]c(S)c1C#N,108%
2,NC(=Nc1ccccc1)SCCCCSC(N)=Nc1ccccc1,85.2%
3,CN(C)c1cccc2c(S(=O)(=O)N[C@H]3CC[C@H]4[C@@H]5CCc6cc(O)ccc6[C@H]5CC[C@]34C)cccc12,57.3%
4,CCCCCCCCCCCCCCCCCc1nccn1CCO,78.1%
5,COC(=O)CCC1=C(C)/C(=C/c2[nH]c(-c3ccc[nH]3)cc2OC)N=C1C,26.6%
6,NC(=O)N/N=C/c1ccc(Br)o1,101%
7,COc1ccc(OC)c2c1[nH]c(=O)c1c3ccccc3cn21,-70.7% (active)
8,O=C1C(=O)c2ccc(Br)cc2-c2cc(Br)ccc21,91.2%
9,O=c1c(O)cccn1CCCNCCCN(CCCn1cccc(O)c1=O)CCCn1cccc(O)c1=O,94.5%
10,CN(CCOc1ccc(CC2SC(=O)NC2=O)cc1)c1ccccn1 (centres undefined),95.3%
11,COc1cccc2c1C(=O)c1c(O)c3c(c(O)c1C2=O)C[C@@](O)(/C(C)=N/NC(=O)c1cccc([N+](=O)[O-])c1)C[C@@H]3OC1CC(N)C(O)C(C)O1 (some centres undefined),-3.02% (active)
12,Cc1nnc(Nc2ccc(NC(=O)Nc3ccc(Cl)cc3)cc2)c2ccccc12,47.8%
13,O=C(Nc1ccc(Cl)cc1)Nc1ccc(Nc2nncc3ccccc23)cc1,64.3%
14,OCc1nnn(-c2ccccc2)c1CO,118%
15,COc1ccc2c(c1)C(=O)c1c-2c(=O)n(CCCCCCC(=O)NO)c2ccccc12,-3.32% (active)
16,O=[N+]([O-])c1ccc(N/N=C\c2ccccc2[N+](=O)[O-])nc1,105%
17,CN1COc2ccc3ccccc3c2C1,91.4%
18,O=C(Nc1cccc2ccccc12)c1cc2c(cc1Br)OCO2,97.8%
19,Cc1cc(NC(=O)Nc2cc(Cl)ccc2C)no1,146%

row,Compound,growth
1,O=C1C[C@@H]2/C(=C(O)\C=C\c3ccccc3)C(=O)C=C[C@@H]2O1,26.1%
2,O=C1/C(=C/c2ccc([N+](=O)[O-])o2)Oc2ccc(Cl)cc21,79%
3,c1ccc(N2CCN(c3nncc4ccccc34)CC2)nc1,114%
4,O=C(Nc1ccc(Oc2ccc(NC(=O)Nc3ccc([N+](=O)[O-])cc3)cc2)cc1)Nc1ccc([N+](=O)[O-])cc1,22.6%
5,Cc1cc(C)n(C(=O)c2nn(-c3ccc(Cl)cc3)cc2O)n1,37.2%
6,NC(=O)c1ncn([C@@H]2O[C@H](CO)[C@@H](O)[C@H]2O)n1,88.3%
7,CCCCN(CCCC)CCCOC(=O)c1ccc(N)cc1,98.2%
8,COc1ccc2c(c1)C(=O)/C(=C/c1ccc([N+](=O)[O-])s1)O2,11.4%
9,CCCCCCCCCCCCCCCCCC1=NC(C)(C)CN1CCO,59.8%
10,COc1cc([C@@H]2c3cc4c(cc3C(O[C@@H]3O[C@@H]5CO[C@@H](c6cccs6)OC5[C@H](O)[C@H]3O)C3COC(=O)[C@@H]32)OCO4)cc(OC)c1O (some centres undefined),7.81% (active)
11,CC12CCC3C(CCC4CC(=O)/C(=C\O)CC43C)C1CCC(=O)O2 (centres undefined),108%
12,O=C(Nc1ccc(Cl)cc1Cl)Nc1ccc(-c2cccnc2)cc1N1CCC(CO)CC1,61.5%
13,CCN(CC)CCCCNc1c2ccccc2[n+](C)c2c1[nH]c1ccccc12,-35.5% (active)
14,Cc1ccc(NC(=O)Nc2ccc(-c3cccnc3)cc2N2CCC(CO)CC2)cc1,34.3%
15,COc1cc(C2CC(c3ccc(C)cc3)=NN2C(C)=O)ccc1Oc1ccnc2cc(Cl)ccc12 (centres undefined),79.9%
16,C[n+]1c2ccccc2c(NC2CCNCC2)c2[nH]c3ccccc3c21,-38.2% (active)
17,Clc1ccc([C@@H]2C[C@@H]3Cc4cc(Br)c5ccccc5c4N2O3)c(Cl)c1,90.7%
18,C=C(C)[C@@H]1C[C@H](O)Cc2cc(Cl)cc(Cl)c2N1,100%

# System: HOP-62 NSCLC
# Assay: as above
# Conditions: 10 µM unless noted
row,Compound,growth
1,N#Cc1c(N)[nH]c(S)c1C#N,100%
2,NC(=Nc1ccccc1)SCCCCSC(N)=Nc1ccccc1,82.2%
3,CN(C)c1cccc2c(S(=O)(=O)N[C@H]3CC[C@H]4[C@@H]5CCc6cc(O)ccc6[C@H]5CC[C@]34C)cccc12,66.8%
4,CCCCCCCCCCCCCCCCCc1nccn1CCO,68%
5,COC(=O)CCC1=C(C)/C(=C/c2[nH]c(-c3ccc[nH]3)cc2OC)N=C1C,3.57% (active)
6,NC(=O)N/N=C/c1ccc(Br)o1,94.2%
7,COc1ccc(OC)c2c1[nH]c(=O)c1c3ccccc3cn21,-33.6% (active)
8,O=C1C(=O)c2ccc(Br)cc2-c2cc(Br)ccc21,76.3%
9,O=c1c(O)cccn1CCCNCCCN(CCCn1cccc(O)c1=O)CCCn1cccc(O)c1=O,106%
10,CN(CCOc1ccc(CC2SC(=O)NC2=O)cc1)c1ccccn1 (centres undefined),94.3%
11,COc1cccc2c1C(=O)c1c(O)c3c(c(O)c1C2=O)C[C@@](O)(/C(C)=N/NC(=O)c1cccc([N+](=O)[O-])c1)C[C@@H]3OC1CC(N)C(O)C(C)O1 (some centres undefined),-23.8% (active)
12,Cc1nnc(Nc2ccc(NC(=O)Nc3ccc(Cl)cc3)cc2)c2ccccc12,4.62% (active)
13,O=C(Nc1ccc(Cl)cc1)Nc1ccc(Nc2nncc3ccccc23)cc1,38.7%
14,OCc1nnn(-c2ccccc2)c1CO,110%
15,COc1ccc2c(c1)C(=O)c1c-2c(=O)n(CCCCCCC(=O)NO)c2ccccc12,-3.67% (active)
16,O=[N+]([O-])c1ccc(N/N=C\c2ccccc2[N+](=O)[O-])nc1,123%
17,CN1COc2ccc3ccccc3c2C1,80.1%
18,O=C(Nc1cccc2ccccc12)c1cc2c(cc1Br)OCO2,125%
19,Cc1cc(NC(=O)Nc2cc(Cl)ccc2C)no1,96.2%

row,Compound,growth
1,O=C1C[C@@H]2/C(=C(O)\C=C\c3ccccc3)C(=O)C=C[C@@H]2O1,2.64% (active)
2,O=C1/C(=C/c2ccc([N+](=O)[O-])o2)Oc2ccc(Cl)cc21,74.5%
3,c1ccc(N2CCN(c3nncc4ccccc34)CC2)nc1,102%
4,O=C(Nc1ccc(Oc2ccc(NC(=O)Nc3ccc([N+](=O)[O-])cc3)cc2)cc1)Nc1ccc([N+](=O)[O-])cc1,-25% (active)
5,Cc1cc(C)n(C(=O)c2nn(-c3ccc(Cl)cc3)cc2O)n1,47.8%
6,NC(=O)c1ncn([C@@H]2O[C@H](CO)[C@@H](O)[C@H]2O)n1,97.2%
7,CCCCN(CCCC)CCCOC(=O)c1ccc(N)cc1,88.7%
8,COc1ccc2c(c1)C(=O)/C(=C/c1ccc([N+](=O)[O-])s1)O2,35.2%
9,CCCCCCCCCCCCCCCCCC1=NC(C)(C)CN1CCO,-74.9% (active)
10,COc1cc([C@@H]2c3cc4c(cc3C(O[C@@H]3O[C@@H]5CO[C@@H](c6cccs6)OC5[C@H](O)[C@H]3O)C3COC(=O)[C@@H]32)OCO4)cc(OC)c1O (some centres undefined),-39.8% (active)
11,CC12CCC3C(CCC4CC(=O)/C(=C\O)CC43C)C1CCC(=O)O2 (centres undefined),90.9%
12,O=C(Nc1ccc(Cl)cc1Cl)Nc1ccc(-c2cccnc2)cc1N1CCC(CO)CC1,42%
13,CCN(CC)CCCCNc1c2ccccc2[n+](C)c2c1[nH]c1ccccc12,-3.3% (active)
14,Cc1ccc(NC(=O)Nc2ccc(-c3cccnc3)cc2N2CCC(CO)CC2)cc1,24.9%
15,COc1cc(C2CC(c3ccc(C)cc3)=NN2C(C)=O)ccc1Oc1ccnc2cc(Cl)ccc12 (centres undefined),16.4%
16,C[n+]1c2ccccc2c(NC2CCNCC2)c2[nH]c3ccccc3c21,26.5%
17,Clc1ccc([C@@H]2C[C@@H]3Cc4cc(Br)c5ccccc5c4N2O3)c(Cl)c1,87.2%
18,C=C(C)[C@@H]1C[C@H](O)Cc2cc(Cl)cc(Cl)c2N1,96.6%
